Reference: PubChem BioAssay (NCI)
About 83,000 compounds went through this panel and 20% of them were active in at least one assay; those are over-represented in the sample as a whole.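 Cell lines were cultured in 96-well plates, exposed to a single compound concentration, and assessed for percent growth 48 hours later.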 Values without a mark were called inactive. The source made the active and inactive calls. The calls were made as follows: active = growth percent below 10; inactive = the rest.

Tests used:
Experiment in all cases: NCI-60 one-dose screen, 48 h (100 = growth as untreated, 0 = no growth, -100 = all killed)
Details in all cases: 10 µM unless noted
SK-MEL-2 melanoma = tested on: SK-MEL-2 melanoma
EKVX NSCLC = tested on: EKVX NSCLC
UO-31 renal = tested on: UO-31 renal
TK-10 renal = tested on: TK-10 renal
ACHN renal = tested on: ACHN renal
CAKI-1 renal = tested on: CAKI-1 renal
A498 renal = tested on: A498 renal
CCRF-CEM leukemia = tested on: CCRF-CEM leukemia
MOLT-4 leukemia = tested on: MOLT-4 leukemia
SN12C renal = tested on: SN12C renal

Compound | growth (SK-MEL-2 melanoma) | growth (EKVX NSCLC) | growth (UO-31 renal) | growth (TK-10 renal) | growth (ACHN renal) | growth (CAKI-1 renal) | growth (A498 renal) | growth (CCRF-CEM leukemia) | growth (MOLT-4 leukemia) | growth (SN12C renal)
COc1nc2c(cc1S(=O)(=O)c1ccccc1)CCc1c-2cnn1-c1ccc(Cl)cc1 | 97.2% | 90.4% | 99.3% | 110% | 102% | 90.8% | 82.4% | 84.2% | 86.3% | –
COc1cccc2c1C(=O)c1c(O)c3c(c(O)c1C2=O)C[C@@](O)(/C(C)=N/NC(=O)c1ccc(Cl)cc1)C[C@@H]3OC1CC(N)C(O)C(C)O1 (stereo partly drawn) | -81.1% (active) | – | -40.4% (active) | -23.2% (active) | -36.3% (active) | -53.2% (active) | -88.4% (active) | -10.8% (active) | -31.3% (active) | 5.79% (active)
O=C1Nc2ccccc2/C1=C/C(=N/c1nnc(-c2ccccc2)s1)c1ccccc1 | 97.4% | – | -87.2% (active) | -39.7% (active) | -54.8% (active) | -10.2% (active) | 106% | -45% (active) | -24.2% (active) | 41.8%
O=C(COCc1c(-c2ccccc2)no[n+]1[O-])Nc1ccc(C(=O)/C=C/c2ccc3c(c2)OCO3)cc1 | 134% | 108% | 87.4% | – | 94.6% | 91.7% | 111% | 82.4% | 77.2% | 102%
COc1ccc(CN(c2ccc(C)cc2)C2OC(=O)c3ccccc32)cc1OC (stereo not drawn) | 95.3% | – | 94.3% | 107% | 95% | 99.1% | 79.4% | 91.3% | 98.6% | 99.1%
COc1cc(C2CC(=O)Nc3c2cnn3Cc2ccco2)cc2c1OCCO2 (stereo not drawn) | 86.8% | – | 97% | 102% | 93.1% | 96.9% | 64.3% | 111% | 65.6% | 91.3%
CNC(=S)N/N=C/CSC/C=N/NC(=S)NC | 98.7% | – | 71.7% | 103% | 99.6% | 98.7% | 110% | 20.4% | 48.7% | 104%
O=C(Nc1cccc2c1C(=O)c1cccc(Nc3cccc4c3C(=O)c3cccc(NC(=O)c5ccccc5)c3C4=O)c1C2=O)c1ccccc1 | 109% | 125% | 86.3% | 108% | 104% | 99.1% | 121% | 89.5% | 104% | –
O=[N+]([O-])c1c(F)cccc1Nc1cccc(F)c1 | 103% | 103% | 78.3% | 113% | 101% | 101% | 80.8% | – | 93.8% | –
CCCN(CCC)CN(CCC)CCC | 108% | 98.8% | 84.8% | 106% | 102% | 96.3% | 91.8% | – | 97.1% | –
CCOC(=S)SCc1ccc(Cl)cc1 | 105% | 83.8% | 91.1% | 105% | 98.1% | – | 75.8% | 130% | 82.2% | –
O=C1OC2C(I)C3CC2C1C3c1ccccc1 (stereo not drawn) | 128% | 129% | 95.8% | 145% | 102% | – | 114% | 110% | 102% | –
O=C(O)c1ccc(=O)[nH]n1 | 116% | 116% | 88.3% | – | 98.8% | 109% | 105% | 112% | 89% | 94.3%
COc1nc2c(cc1S(=O)(=O)c1ccccc1)CCc1c-2cnn1Cc1ccccc1 | 74.3% | 36.1% | 39.4% | 61% | 71.7% | – | 17.6% | 68.7% | 44.9% | –
CSc1ccc(N=C=C(c2ccccc2)c2ccccc2)cc1 | 93.5% | 96.6% | 83.5% | – | 92.9% | 96.9% | 81.8% | 1.03% (active) | 34.7% | 81.7%
C=CC[N+]1(CCO)CCN=C1CCCCCCCCCCCCC (stereo not drawn) | -64.2% (active) | -29.4% (active) | -60.7% (active) | -87% (active) | -91.9% (active) | -47.7% (active) | 82.6% | -40.6% (active) | -42.6% (active) | –

Compound | growth (SK-MEL-2 melanoma) | growth (EKVX NSCLC) | growth (UO-31 renal) | growth (TK-10 renal) | growth (ACHN renal) | growth (CAKI-1 renal) | growth (A498 renal) | growth (CCRF-CEM leukemia) | growth (MOLT-4 leukemia) | growth (SN12C renal)
COc1ccc(-c2c(C)noc2-c2ccc(O)cc2O)cc1 | 101% | – | 87.3% | 99.8% | 90.3% | 95.8% | 88% | 71.7% | 59.1% | 85.7%
CCN(CC)c1ccc(CNc2cc(C)nc3ccc(OC)cc23)cc1 | 79.2% | 25.7% | 3.78% (active) | 71.1% | 78.1% | 21.6% | 17% | 23.3% | 4.46% (active) | –
Cc1ccc(SCN2CCN(c3cccc(Cl)c3)CC2)cc1 | 102% | 90.2% | 86.6% | – | 104% | 70.7% | 85.5% | 38.7% | 83.4% | 75.6%
O=C(O)c1cccnc1Br | 99.6% | 107% | 73.5% | 113% | 99.6% | 94.1% | 104% | 121% | 103% | –
COc1ccc2nc(NC(=O)c3cccnc3Nc3cc(OC)c(OC)c(OC)c3)sc2c1 | 48% | 36.3% | – | – | 58% | 5.14% (active) | -64.4% (active) | 48.6% | 56.7% | 18.5%
CCN(CC)CCCNc1cccc2c(SCc3ccccc3)ccnc12 | 114% | 63.5% | -9.99% (active) | 63.7% | 102% | 58.8% | 75.7% | -26.1% (active) | -24.2% (active) | –
Cc1cc2c(cc1C)NC1=C(N2)OC(c2c3ccccc3cc3ccccc23)C1=O (stereo not drawn) | 31% | 22.2% | – | 107% | 29% | 42.5% | 142% | 20.5% | 24.8% | 14.3%
CN1/C(=C\C=C\C2=[N+](C)c3ccccc3C2(C)C)C(C)(C)c2ccccc21 | -56.6% (active) | 13.3% | 8.16% (active) | 5.75% (active) | 1.47% (active) | 23% | 1.83% (active) | 7.62% (active) | -12.6% (active) | –
C=CCSc1nnc(-c2ccc(C(C)(C)C)cc2)n1-c1cccc(C(F)(F)F)c1 | 46.7% | 22.2% | – | 51.1% | 36.3% | 32.3% | 84.7% | 24.2% | 21.8% | 29.4%
c1c2c(cc3c1OCO3)Cc1cc3c(cc1Cc1cc4c(cc1C2)OCO4)OCO3 | 115% | – | 95.7% | 116% | 101% | 89.9% | 107% | 112% | 116% | 98.5%
CCOC(=O)N1CCN(c2nc(Nc3cc(C)[nH]n3)c3ccccc3n2)CC1 | 52.4% | – | 47.4% | 40.9% | 50.7% | 20.8% | -21.8% (active) | 40.1% | 69.1% | 45.8%
CCOC(=O)c1nc(Nc2cc(C)[nH]n2)c2ccccc2n1 | 89.4% | – | 76.7% | 77.3% | 73.4% | 37.7% | 62.4% | 96.9% | 102% | 97%
Cc1nn(-c2nc3ccccc3[nH]2)c2c1C(c1ccc3c(c1)OCO3)CC(=O)N2 (stereo not drawn) | 52.9% | – | 22.7% | 69.4% | 31% | 65.7% | -8.66% (active) | 12.1% | -48.5% (active) | 41.9%
Cc1ccc(S(=O)(=O)N(CCc2ccc(Cl)cc2)S(=O)(=O)c2ccc(C)cc2)cc1 | 75.3% | – | 70% | 83.9% | 95.2% | 72.8% | 115% | 83.7% | 66.5% | 105%
COc1ccc(C(=O)c2sc3nc4c(cc3c2N)CCCC4)cc1OC | 25.3% | – | 55.7% | 83% | 63% | 57.9% | 34.9% | 28.9% | 6.5% (active) | 62.8%
